Screening data from PubChem BioAssay.
Hits are enriched below; roughly 7.3% of the tested compounds scored in any of these assays.
Rab9 promoter act – qHTS Assay for Rab9 Promoter Activators | Potency, µM (titrated, usually from 9.22 µM), for inactives: top-dose activation, negative = inhibition, usual class: activators | Huh7 Rab9 promoter-luciferase reporter, luminescence, 24 h | 320,000 tested, 2.8% active; note: % of control where 0% means no effect; nearly all actives have a fitted effect of over 60% in size
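Cell-based reporter: Huh7 stable for Rab9 promoter-driven luciferase, plated in reduced-serum medium with 10% FBS at 1500 cells/well, compound-treated 24 h at 37 °C, luminescence read after 10 min reagent.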
FLuc counter – qHTS profiling assay for firefly luciferase inhibitor/activator using purifed enzyme and Km concentrations of substrates (counterscreen for miR-21 project). purified FLuc, Km substrates, luminescence inhibition. Potency, µM (doses to about 57.5 µM), for inactives: top-dose activity change, negative = inhibition, usual class: inhibitors. 360,000 tested, 6.9% active;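 note: plate controls were vehicle for no effect and reference inhibitor for full effect; nearly all actives have a fitted effect of over 55% in size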
Target sequence (P08659 whole entry, looked up): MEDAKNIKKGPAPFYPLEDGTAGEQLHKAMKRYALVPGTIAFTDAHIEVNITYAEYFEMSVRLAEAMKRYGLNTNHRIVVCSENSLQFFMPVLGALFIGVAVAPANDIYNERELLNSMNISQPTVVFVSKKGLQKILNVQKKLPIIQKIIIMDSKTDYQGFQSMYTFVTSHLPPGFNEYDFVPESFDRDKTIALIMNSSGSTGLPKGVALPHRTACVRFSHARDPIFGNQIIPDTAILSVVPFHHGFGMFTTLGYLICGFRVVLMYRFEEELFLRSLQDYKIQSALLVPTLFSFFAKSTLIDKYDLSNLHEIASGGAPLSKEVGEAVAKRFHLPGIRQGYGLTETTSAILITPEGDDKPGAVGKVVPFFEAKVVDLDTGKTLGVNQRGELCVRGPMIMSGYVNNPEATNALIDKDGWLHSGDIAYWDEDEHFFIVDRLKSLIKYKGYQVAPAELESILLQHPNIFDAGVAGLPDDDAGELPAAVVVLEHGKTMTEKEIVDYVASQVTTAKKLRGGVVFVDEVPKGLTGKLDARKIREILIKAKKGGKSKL
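Purified P. pyralis luciferase (10nM final) with 10uM D-luciferin and 10uM ATP (Km levels) in 50mM Tris acetate pH 7.5, 10mM Mg acetate, 0.01% Tween-20, 0.05% BSA; qHTS 6-point titration, ~60 µM downward; luminescence read.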
NPC1 promoter act – qHTS Assay for NPC1 Promoter Activators; Huh7 NPC1 promoter luciferase reporter, 24 h; Potency, µM (doses to about 9.22 µM), for the others: top-dose activation, hits mostly activators; 320,000 tested, 2.4% active; AID 485313, 2010; note: % of control where 0% means no effect; nearly all actives have a fitted effect of over 60% in size
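Stably transfected Huh7 (NPC1 promoter→luciferase), 1500 cells/well in Opti-MEM + 10% FBS, 2 h settle, then compound 24 h at 37 °C. Luminescence after 10 min with Amplite reagent.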
SMN2 splice enh – qHTS Assay for Enhancers of SMN2 Splice Variant Expression; HEK293 SMN2-luciferase splicing reporter, luminescence, 30-36 h; Potency, µM (highest dose often 46.1 µM), inactives show at the highest dose activity change, positive = activation, most hits filed as activators; 210,000 tested, 2.8% active; AID 1458, 2008; note: % of control where 0% means no effect; nearly all actives have a fitted effect of over 55% in size
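qHTS luciferase splicing reporter: luminescence rises when SMN2 exon 7 is included in transfected HEK293 cells. Compound exposure lasted 30-36 h at 37C, with 4.5 mM final sodium butyrate as control, followed by a ONE-Glo read.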
KinaseGlo FLuc – Counterscreen for Luciferase (Kinase-Glo TM) Inhibition. Kinase-Glo luciferase, ATP luminescence, 8 min. Potency, µM (titrated, usually from 38.3 µM), inactives show at the top dose activity change, negative = inhibition, most hits filed as inhibitors. Luciferin 4-monooxygenase (Photuris pensylvanica), Q27757. AID 1379, 2008. 200,000 tested, 0.28% active; note: % is set by controls: 0 for no effect and ±100 for the full control effect; nearly all actives have a fitted effect of over 60% in size
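Inhibition of Kinase-Glo luciferase light generation was assessed at 10 uM ATP in pH 7.2 imidazole buffer, with luminescence measured after eight minutes at ambient temperature.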
The depositor's hits bear a star; [ ] = another dose, or the depositor's remark. Calls come from the whole dose curve; as a rule, active = well fitted curve in the direction sought with a large enough effect; inconclusive = small, poorly fitted or top-dose-only effect, or another doubt; inactive = no such curve, though single readings can be large; an effect the other way counts as inactive or inconclusive. Potency is the fitted concentration of half-maximal effect.

`CC(=O)c1ccc(NC(=O)c2ccc3nc(C)sc3c2)cc1` gave Rab9 promoter act 2.82µM*, FLuc counter inconclusive and NPC1 promoter act 2µM*.
For O=[N+]([O-])c1ccc(NN=C2c3ccccc3Cc3ccccc32)c([N+](=O)[O-])c1 the results were SMN2 splice enh -3.6%[9.22 µM] and KinaseGlo FLuc -0.6%[7.66 µM].
Cc1ccc(-c2nnc(-c3ccc4c(c3)OCO4)o2)cc1 was read as Rab9 promoter act 0.708µM*, FLuc counter 1.35µM*, NPC1 promoter act 1µM*, SMN2 splice enh 11.2µM* and KinaseGlo FLuc -5.0%.
Cc1ccc(CCNC(=O)c2cc(C)nc3c2c(C)nn3-c2ccc(C)cc2)cc1 was read as FLuc counter -0.8%.
O=c1[nH]c(-c2cccnc2)nc2ccccc12 was read as Rab9 promoter act -6.8%, FLuc counter -1.8%, NPC1 promoter act -0.3%, SMN2 splice enh 0.5% and KinaseGlo FLuc -1.0%.
`Cc1ccc(-n2cc(CNCCCN3CCCC3=O)c(-c3ccc(F)cc3)n2)cc1` gave Rab9 promoter act -14.3%, FLuc counter inconclusive, NPC1 promoter act -0.1% and KinaseGlo FLuc -1.6%.
`COC(=O)c1ccc2nc(-c3ccc4c(c3)OCO4)cn2c1` gave Rab9 promoter act 0.1µM*, FLuc counter 0.301µM*, NPC1 promoter act 0.224µM* and KinaseGlo FLuc inconclusive.
COc1cc(C(=O)O)c2ccccc2n1 was read as Rab9 promoter act -0.4%, FLuc counter -9.8%, NPC1 promoter act -4.8% and KinaseGlo FLuc -0.2%.
C=CC(C)(C)c1[nH]c2ccccc2c1C1=C(O)C(=O)C(c2c[nH]c3c(CC=C(C)C)cccc23)=C(O)C1=O was read as KinaseGlo FLuc 1.4%.
Screening CCOc1cc(/C=C/C(=O)c2ccc3c(c2)OCCO3)ccc1OCC(=O)N(C)C returned Rab9 promoter act 1.0%, FLuc counter inconclusive and NPC1 promoter act -4.7%.
O=Cc1cccc(Br)c1 was read as SMN2 splice enh 1.2%.
For O=C(Cn1cc(SCc2ccc(Cl)cc2)c2ccccc21)N1CCOCC1 the results were Rab9 promoter act 29.6%, FLuc counter 23.9µM*, NPC1 promoter act 21.7%, SMN2 splice enh inconclusive and KinaseGlo FLuc -6.7%.
`Cc1nc(NC(=O)c2ccc3c(c2)OCO3)ccc1Br` gave Rab9 promoter act 3.55µM*, FLuc counter 9.53µM*, NPC1 promoter act 3.16µM*, SMN2 splice enh 11.2µM* and KinaseGlo FLuc -24.9%.
For CCOC(=O)c1ccc(NC(=O)Nc2c[nH]c(=O)[nH]c2=O)cc1 the results were FLuc counter -6.9%.
`Cn1nnnc1SCc1nc2ccccc2s1` gave Rab9 promoter act inconclusive, FLuc counter inconclusive, NPC1 promoter act 20.3%, SMN2 splice enh inconclusive and KinaseGlo FLuc -8.0%.
`COc1cccc(/C=N/NC(=O)c2cc(-c3ccccn3)nc3ccccc23)c1O` gave Rab9 promoter act -33.0%, FLuc counter inconclusive and NPC1 promoter act -33.7%.
`COc1ccc(NC(=O)CN(C)C(=O)c2ccc(-c3cccc(C(F)(F)F)c3)o2)cc1` gave Rab9 promoter act 8.8%, FLuc counter inconclusive and NPC1 promoter act 13.9%.
`COc1ccc(-n2c(=O)c3c(c4cc(OC)ccc4n3C)n(CCC(C)C)c2=O)cc1` gave FLuc counter 1.3%.
Screening CCOC(=O)CSc1nc2c([nH]c3ccccc32)c(=O)n1-c1ccc(OCC)cc1 returned FLuc counter 1.9%.
O=C(Nc1ccc(F)cc1)c1cn(-c2ccccc2)nc1-c1ccncc1 was read as Rab9 promoter act -1.3%, FLuc counter -4.1%, NPC1 promoter act -7.9%, SMN2 splice enh -6.8% and KinaseGlo FLuc 1.0%.
For COC(=O)c1ccc2nc(NC(=O)C3CC3)sc2c1 the results were Rab9 promoter act inconclusive, FLuc counter 19µM* and NPC1 promoter act 2.24µM*.
`O=C(O)c1ccc(N2C(=O)CC(N3C(=O)/C(=C/c4ccc(Cl)cc4)SC3=S)C2=O)cc1` (stereo unspecified) gave Rab9 promoter act 1.0%, FLuc counter 16.9µM* and NPC1 promoter act -0.7%.
Screening O=C(N/N=C/c1ccc2nccnc2c1)c1ccccc1O returned Rab9 promoter act inconclusive, FLuc counter 0.269µM* and NPC1 promoter act inconclusive.
`c1cncc(-c2nc3c(ccc4ccccc43)[nH]2)c1` gave Rab9 promoter act inconclusive, FLuc counter 10.7µM*, NPC1 promoter act inconclusive, SMN2 splice enh 8.0% and KinaseGlo FLuc -1.0%.
For Cc1ccc(Cn2ccnc2SCC(=O)Nc2ccc3c(c2)OCO3)cc1 the results were FLuc counter -13.7%.
For Cc1nnc(SCC(=O)Nc2cccc(S(=O)(=O)N3CCCCC3)c2)s1 the results were Rab9 promoter act -3.4% and NPC1 promoter act -7.4%.
CCc1ccc(C(=O)COC(=O)c2nn(C)c(=O)c3ccccc23)cc1 was read as Rab9 promoter act -3.8%, FLuc counter 19µM*, NPC1 promoter act -2.4%, SMN2 splice enh 0.9% and KinaseGlo FLuc 0.0%.
Cc1cc(C(=O)CSC(=S)SC(C)(C)C)ccc1Cl was read as SMN2 splice enh -9.2%[9.22 µM] and KinaseGlo FLuc -2.2%[7.66 µM].
For Cc1cc(N)n2ncc(-c3ccc(Cl)cc3)c2n1 the results were Rab9 promoter act 3.16µM*, FLuc counter 13.5µM*, NPC1 promoter act 2.82µM*, SMN2 splice enh 20.7% and KinaseGlo FLuc 2.8%.
Screening Cc1ccc(NC(=O)/C(Cl)=C\c2ccccc2)cc1 returned Rab9 promoter act 6.8%, FLuc counter -0.4%, NPC1 promoter act -4.6%, SMN2 splice enh 1.6% and KinaseGlo FLuc 1.6%.
CCOC(=O)Cc1ccc(NC(=O)Nc2cc3c(cc2N2CCCCC2)n(C)c(=O)n3C)cc1 was read as FLuc counter -0.5% and SMN2 splice enh 5.4%.
Screening O=C(Nc1nc2ccc(Br)cc2s1)c1ccco1 returned Rab9 promoter act 0.631µM*, FLuc counter 3.01µM* and NPC1 promoter act 1.26µM*.
For CCN1C(=O)c2cccc3c(S(=O)(=O)Nc4ccncc4)ccc1c23 the results were Rab9 promoter act -5.9%, FLuc counter 0.4%, NPC1 promoter act -0.1%, SMN2 splice enh 4.2% and KinaseGlo FLuc 8.7%.
`Cc1ccc(Cn2c(-c3ccccc3)nc3ccccc32)cc1` gave FLuc counter inconclusive and SMN2 splice enh -16.9%.
For CCCCc1ccc(-n2nc3cc(C)c(NC(=O)Cc4ccccc4)cc3n2)cc1 the results were FLuc counter -12.4% and SMN2 splice enh 3.4%.
Screening CCOC(=O)CC(=O)CSc1nc2ccc(C)cc2cc1C#N returned Rab9 promoter act 0.8%, FLuc counter -20.9%[2.3 µM], NPC1 promoter act 1.9%, SMN2 splice enh 25.1µM* and KinaseGlo FLuc -2.9%.
